Measurements taken from the supplement of paper PMC6555819.

What follows are sequences tested on LXRa:RXRa (NR concentration 270 nM, RXRa partner concentration 90 nM) (assay: PBM binding z-score (relative to random genomic background probes); higher = stronger binding; sequences stand for … in GC…GCGATTGACAGCGTAGAATGAAGG).
How it was run: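 Antibodies against each partner of ligand-free nuclear receptor dimers (one per run) detected binding on custom Agilent 4×180K protein-binding microarrays after 1 h incubation. The double-stranded probes had 34-nt variable regions carrying direct-repeat seeds, single-nucleotide variants, half-site ablations and random human genomic background sequences. Binding z-scores, from regression-normalized fluorescence, use the random background probes as reference.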

Sequence	PBM binding z-score
ATATGTAGGTTACATCCGGGTCATTTAGGCTATG	4.62
CGTAGCAGGCCAGGGTCACTCAAGCATTTCGCTT	1.78
CCAGACAGGTGAGAAAGTAACTCAGCCTCGATTA	0.0409
ACTATTAGTTGACTTAGAGCAACCGATACGACGC	0.0474
GGAACGAGGGCAAGTTGATATCAGAGTTTGATGG	0.358
ACTATTAGCTGACTTAGGGCAACCGATACGACGC	-0.128
TAGCCTAGGTCATTGGGCCAGCATAGTACGCATC	3.2
CCTATTAGTTGCCCATAAGGGCAACCGAAGCTCG	0.339
GCTGCTAGGTCAGGTTGGTTAGCTAACGGGTACG	0.689
TTACCAAGGTAAGCTGAGGTCGTTGATCCAACTC	2.12
TCTGCTAGGTCATTTGGTCAGCTAACGAGCTGCC	3.21
TAGCCTAGGTCATTCAGAGGCCAGTATAGAAAGC	3.63
CTCGAAAGGTCGGTTTAGGTGAGTATACGGATAA	1.54
ACTATTAATTGACTTAGGGCAACCGATACGACGC	0.356
CGCACTAGGTCAGAACAGGACAGTGAAGGATGAT	1.02
CCTTACGCGTCACTCCAGGTTATAGCATCGGAGT	4.05
GCTATTCGTTGAAAGGGCAACCGAATGATTCTCG	0.488
TCGAGTAGGCTACCAATGGGGCATTCAGCTTTCT	-0.102
GATACAGGATCAAGGCCAGAGTACGCGTATTGAT	-0.625
GCTGCTAGCTCAGGTTGGTCAGCTAACGGGTACG	-0.822
TCATATAGGTAACGGTGAAAGTCGAACGATATGA	0.386
TCAGACAGGTGAAGGTAAGTCAGGTACGCAGTCG	0.454
